FMDV antiviral: blocks foot and mouth disease virus; 1.2% of 410,000 active; AID 1159524; FMDV antiviral cell-based qHTS; Potency, µM (series often up to 57.9 µM), hits mostly inhibitors; calls by dose curve; tested in HEK293T cells; note: read-out not given here; nearly all actives have a fitted effect of over 45% in size
VACV mCherry inh: inhibitors of vaccinia virus infection (mCherry reporter signal); Potency, µM (highest dose often 36.5 µM), hits mostly inhibitors; Vaccinia virus mCherry reporter infection, fluorescence; 0.63% of 310,000 active; AID 720579; calls by dose curve; tested in A549 cells; note: nearly all actives have a fitted effect of over 35% in size
HCMV inh: blocks human cytomegalovirus replication | HFF cells, HCMV-luciferase reporter, 72 h; active compounds read low | activity change, negative = inhibition, % at 57.5 µM | 4.5% of 410,000 active | AID 1259415; in the data active = activity change below about -60%; inconclusive = no clear call, values can overlap the other calls; inactive = above about -39%
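Luciferase read-out from HCMV-luciferase-infected HFFs (MOI 1 PFU/cell) 72 h post infection at 37C; compounds added after 16 h cell attachment; activity normalized between buffer-only basal and Salinomycin (10uM) inhibitor controls.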
HCV inh: blocks hepatitis C virus. Potency, µM (top dose mostly 41.8 µM), usual class: inhibitors. Huh7.5.1 HCVcc-Cre infection, luciferase reporter, 44 h. 3.4% of 340,000 active; active = well fitted inhibition curve with a large enough effect; inconclusive = small, poorly fitted or top-dose-only effect, or another doubt; inactive = no such curve, though single readings can be large or run the other way
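Luciferase read-out (15 sec integration) after a 15 min room-temperature substrate step quantifies HCVcc-Cre infection. Cells, 1,000 per well, had compound added 4 h post-plating, then virus at ~0.5 moi, and were cultured 44 h.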
Vaccinia Venus: inhibitors of vaccinia virus (Venus reporter). Vaccinia virus Venus reporter expression, fluorescence. Potency, µM (top dose mostly 36.5 µM), hits mostly inhibitors. 0.46% of 330,000 active. AID 720580; calls by dose curve; tested in A549 cells; note: nearly all actives have a fitted effect of over 30% in size
Numbers stand for hits; i = inactive; ? = inconclusive; nt = no result given; + = active, no number; ! = a repeat was not active. Only some compounds are listed: those with a hit (about 7.3% of all), similar ones and a draw of the others.

SMILES	FMDV antiviral	VACV mCherry inh	HCMV inh	HCV inh	Vaccinia Venus
COC(=O)C(NC(=O)OCc1ccccc1)(c1ccc(Br)cc1)C(Nc1ccccc1)c1ccccc1 (configuration not stated)	nt	nt	i	nt	nt
Cc1c(Cl)c([N+](=O)[O-])nn1Cc1ccc(C(=O)N/N=C\c2ccccn2)o1	i	i	i	i	?
CC(=O)NC(Cc1ccc(F)cc1)C(=O)NC1CCN(C(=O)Nc2ccccc2C)CC1 (configuration not stated)	i	i	i	i	i
COc1ccc(-n2ncc(C(=O)NCCCN3CCCCC3)c2C2CCN(C(=O)OC(C)(C)C)CC2)cc1	i	i	+	nt	i
CS(=O)(=O)N1CCc2cc(C(=O)Nc3ccc(Cl)c(C(F)(F)F)c3)ccc21	i	i	-71	nt	i
CN(CCC#N)C(=O)COC(=O)c1c2c(nc3ccccc13)/C(=C\c1ccco1)CC2	i	?	?	13µM	i
O=C(O)c1ccc(/C=N/NC(=O)C2CC2(c2ccccc2)c2ccccc2)cc1 (configuration not stated)	nt	nt	i	nt	nt
c1ccc(-c2nnnc3ccccc23)cc1	i	i	i	i	i
C[C@H](CO)N1C[C@H](C)[C@@H](CN(C)Cc2ccccc2)Oc2c(NC(=O)Cc3ccccc3)cccc2C1=O	i	i	i	?	?
COCCNC(=O)C[C@H]1C[C@H]2c3cc(NS(=O)(=O)c4ccc(F)cc4)ccc3O[C@H]2[C@H](CO)O1	i	i	i	nt	i
Cc1cccc(CSc2nc3c(sc4ccccc43)c(=O)n2CCC(=O)NC(C)C)c1	i	i	-61	nt	i
CC1(C)CC(=O)C(N=Nc2c(Cl)cc(Cl)cc2Cl)=C(O)C1	i	i	i	i	i
Nc1ncnc2c1ncn2[C@@H]1O[C@H](CNCc2ccc(OCc3ccccc3)cc2)[C@@H](O)[C@H]1O	i	i	i	3.98µM	i
CN1CCc2cc(Cl)c(O)cc2[C@@H](c2ccccc2)C1	1.3µM!	i	-65	i	i
COc1ccccc1N1CCN(c2ncnc3c2c(-c2ccccc2)cn3-c2cccc(C)c2)CC1	i	i	i	nt	i
Cc1oc2ccc(O)c(CN3CCN(C)CC3)c2c1C(=O)Nc1cccc(C(F)(F)F)c1	?	i	?	nt	i
NC(Cc1ccc(C(F)(F)F)cc1)c1csc(NC(=O)Nc2ccccc2Oc2ccccc2)n1 (configuration not stated)	i	i	-102	nt	?
CCOC(=O)C1=C(C)N(CCCC(=O)O)C(=O)NC1c1ccccc1OS(=O)(=O)c1ccc([N+](=O)[O-])cc1 (configuration not stated)	i	?	-100	i	?
CCOc1ccc(S(=O)(=O)N2CCN(C(=O)c3cc(S(=O)(=O)N4CCOCC4)ccc3C)CC2)cc1	i	i	i	i	i
O=C(CCCN1C(=O)/C(=C/c2ccccc2Cl)SC1=S)NNC(=O)c1ccc(Cl)cc1Cl	8.9µM	i	-64	i	i
COc1ccccc1-c1ccnc(-n2ncc(C(=O)NC(C)(C)CO)c2C2CC2)n1	i	i	nt	nt	i
Cc1cccc(NC(=S)N2CCN(C(=O)c3ccco3)CC2)c1	i	i	i	i	i
CCNc1nc(SCc2ccccc2)nc(N2CCOCC2)n1	i	nt	i	5.6µM	i
COc1ccc(CC(=O)NNC(=O)COc2ccc(Cl)cc2C)cc1S(=O)(=O)N1CCOCC1	?	i	i	i	i
Cc1ccc(-n2ncc(C(=O)NCc3ccco3)c2C2CCN(C(=O)OC(C)(C)C)CC2)c(C)c1	i	i	i	nt	i
SMILES	FMDV antiviral	VACV mCherry inh	HCMV inh	HCV inh	Vaccinia Venus
CCCOc1ccc(OCCSc2nnc(N)s2)cc1	i	nt	i	i	i
CCC(=O)N1c2ccccc2CC1C(=O)NCc1ccc(CC)cc1 (configuration not stated)	i	i	i	nt	i
CCN1/C(=C/c2ccc3cccc(C)c3[n+]2CC)Sc2ccccc21	7.9µM	nt	-104	6.3µM	nt
COc1ccc(C2(c3ccc(OC)cc3)NC(=O)N(CC(=O)Nc3ccc(C(=O)N(C)C)cc3)C2=O)cc1	i	i	-66	i	i
CC(=O)Nc1cccc(-c2ccnc3c2CC(C(=O)NCCc2ccccc2)O3)c1 (configuration not stated)	?	i	-86.1	nt	i
Cc1oc2c(c1C(=O)NCc1cccnc1)C(=O)c1ccccc1C2=O	3.2µM	?	nt	1.6µM	0.56µM
CCCCn1c(C)nc2cc(S(=O)(=O)N3CCOCC3)ccc21	i	nt	i	i	nt
O=C1CN(C(=O)c2cccc(Br)c2)C(c2ccccc2)c2cc(Cl)ccc2N1 (configuration not stated)	i	i	-63	nt	i
CN(CCOc1ccc(Cl)cc1)C(=O)c1cc(-c2ccco2)nc2ccccc12	35.5µM	i	i	?	i
Nc1ncnc2c1ncn2[C@@H]1O[C@H](CNCc2ccc(OCC(=O)Nc3ccccn3)cc2)[C@@H](O)[C@H]1O	i	i	?	i	i
COc1ccccc1C(=O)NNC(=S)NC(=O)c1cccs1	nt	nt	-78	nt	nt
O=C(NCC1CC1)c1ccc2sc([C@H]3C[C@H](O)[C@@H](CO)O3)nc2c1	i	i	-102	nt	i
Cc1ccc(C)c(N2CCN(C(=O)c3c4c(nc5ccccc35)C(=O)N(C3CCCCC3)C4)CC2)c1	i	i	i	nt	i
COc1ccc(S(=O)(=O)Nc2cc(OC)c(NC(=O)c3ccco3)cc2OC)cc1	nt	i	i	i	i
O=C(NCc1ccco1)c1cc(-c2ccccn2)nc2ccccc12	nt	i	i	?	i
CCc1ccc(N/C(=N/c2nc(C)cc(C)n2)NC(C)=O)cc1	i	nt	-60	i	nt
CCOc1cc(/C=C/C(=O)c2ccc(C)cc2)ccc1OCC(=O)N(C)C	?	?	-97	?	?
Cc1noc(/C=C/c2cccs2)c1S(=O)(=O)N1CCC(C(=O)Nc2ccc(F)c(Cl)c2)CC1	?	i	-73	nt	i
Cc1cc(C)c(C#N)c(SCCS(=O)(=O)c2ccc(Cl)cc2)n1	i	4.5µM	?	?	?
O=C(c1ccc(F)cc1)N1CC(=O)N2[C@@H](CO)[C@@H](c3ccc(Br)cc3)[C@@H]2C1	nt	nt	i	nt	nt
O=C(O)c1ccc(N=Cc2c(O)[nH]c(=O)[nH]c2=O)cc1	i	i	-76.1	i	i
COc1ccc(-c2nc3cc(NC(=O)Cc4ccc(Cl)cc4)ccc3o2)cc1OC	i	?	-94	nt	?
C[C@@H]1CCCCCCCCC(=O)OCCN(C(=O)OC(C)(C)C)[C@H](C)CCCCCCCCC(=O)OCCN(C(=O)OC(C)(C)C)[C@H](C)CCCCCCCCC(=O)OCCN1C(=O)OC(C)(C)C	i	i	nt	i	i
CN(C)c1ccc(NC(=O)CN2C(=O)c3ccccc3Sc3ccc(C(=O)N4CCCC4)cc32)cc1	i	i	i	nt	i
CCN(CC)C(c1ccc(F)cc1)c1nnnn1C1CCCCC1 (configuration not stated)	i	nt	i	i	nt
SMILES	FMDV antiviral	VACV mCherry inh	HCMV inh	HCV inh	Vaccinia Venus
COc1cc2nc(CN3CCN(S(=O)(=O)c4ccccc4[N+](=O)[O-])CC3)[nH]c(=O)c2cc1OC	i	i	i	nt	?
CCCOc1ccc(CNC(=O)c2ccc(C)c(-n3c(C)nc4cccnc43)c2)cc1	i	i	i	nt	i
Cc1c(C(=O)N2CCCC2)oc2c1-c1nn(CC(=O)NCc3ccccc3F)cc1CC2	i	i	-64.5	nt	i
Cc1cc(C)n2nc(C(=O)OCC(=O)NNC(=O)c3ccccc3)nc2n1	i	nt	-60.7	i	nt
COc1ccccc1CNc1ncnc2c1c(-c1ccccc1)cn2-c1cccc(C)c1	?	i	-60	nt	i
O=C1C=C(Nc2cccc3cccnc23)c2ccccc2C1=O	28µM	?	-75	?	i
COc1ccccc1Nc1nc(NCCC(C)C)nc(N)c1[N+](=O)[O-]	i	nt	?	13µM	nt
Fc1ccc(N/N=C(/c2ccccc2)c2ccccn2)cc1	i	i	-61	?	i
CN=C1SC(CC(=O)NCCc2ccc(OC)c(OC)c2)C(=O)N1C (configuration not stated)	i	i	-64!	i	i
